Measurements as given in PubChem BioAssay (Tox21).
Records with an inconclusive call do not appear. Active and inactive are the calls of the source. Unless noted, calls come from the whole dose curve.

Experiments:
[1] = Nuclear factor erythroid 2-related factor 2/antioxidant responsive element (Nrf2/ARE) small molecule agonists: qHTS cell viability counter screen in human keratinocytes (AID 1919968; active = well fitted curve in the direction sought with a large enough effect in the repeat runs; an effect the other way counts as inactive or inconclusive; note: nearly all actives have a fitted effect of over 55% in size; note: potency is the fitted concentration of half-maximal effect)
How it was run: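 Cytotoxicity was multiplexed with the Nrf2/ARE luciferase assay in the same wells. Stably transfected HaCaT keratinocytes were treated with test compounds for 23 h at 37 C. Cell viability was then measured by CellTiter-Fluor fluorescence.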

[2] = target: Gonadotropin-releasing hormone receptor (Homo sapiens) (UniProt P30968); assay: Human gonadotropin-releasing hormone receptor (GnRHR) small molecule agonists, calcium flux assay in GnRHR-HEK293 cells (AID 1920063); note: nearly all actives have a fitted effect of over 35% in size; note: potency is the fitted concentration of half-maximal effect
How it was run: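 Agonist activity was measured as intracellular calcium flux in HEK293 cells engineered to stably express human GnRHR. After dye loading for 1 hour at 37 C, compounds in DMSO were added and fluorescence was followed for 3 minutes.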

[3] = target: KiSS-1 receptor (Homo sapiens) (UniProt Q969F8); assay: Human kisspeptin (KISS1R) small molecule agonists, calcium flux assay in KISS1R-HEK293 cells (AID 1920064; active = well fitted curve in the direction sought with a large enough effect in the repeat runs; an effect the other way counts as inactive or inconclusive; note: potency is the fitted concentration of half-maximal effect)
How it was run: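 Agonist activity is monitored as intracellular calcium rise in engineered HEK293 cells carrying human KISS1R. Cells are dye-loaded for 1 h at 37 C before compound addition, and fluorescence is recorded for 3 min.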

[4] = p53 small molecule agonists, cell-based qHTS assay with human liver microsomes (AID 1963577);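 note: p53 response element beta-lactamase reporter cells with liver microsomes plus NADPH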
How it was run: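 Steps: plate p53RE-bla cells, incubate 5 h at 37 C; add compound in DMSO; add microsomes (0.5 mg/mL final) and NADPH (0.5 mg/mL final); incubate 16 h at 37 C; add LiveBLAzer, 2 h RT; read fluorescence.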

[5] = p53 small molecule agonists, cell-based qHTS assay with rat liver microsomes (AID 1963578)
How it was run: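 Metabolic activation is supplied by rat liver microsomes with NADPH (each 0.5 mg/mL final). p53RE-bla cells incubate with compound 16 h at 37 C; reporter activity is measured by LiveBLAzer fluorescence.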

[6] = p53 small molecule agonists, cell-based qHTS assay with human liver microsomes: qHTS cell viability counter screen (AID 1963579); note: nearly all actives have a fitted effect of over 45% in size; note: potency is the fitted concentration of half-maximal effect
How it was run: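 After the 460/530 nm beta-lactamase read, CellTiter-Glo was added to the same wells and luminescence measured after 30 min at room temperature, giving viability of p53RE-bla cells treated 16 h with compounds plus microsomes and NADPH.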

[7] = p53 small molecule agonists, cell-based qHTS assay with rat liver microsomes: qHTS cell viability counter screen (AID 1963580); note: nearly all actives have a fitted effect of over 45% in size; note: potency is the fitted concentration of half-maximal effect
How it was run: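 Cytotoxicity counter screen: intracellular ATP measured by CellTiter-Glo luminescence in the same wells as the beta-lactamase reporter read, on HCT-116 p53RE-bla cells exposed 16 h at 37 C to compounds with rat liver microsomes and NADPH, each 0.5 mg/mL final.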

[8] = p53 small molecule agonists, cell-based qHTS assay: qHTS cell viability counter screen (AID 1963581); note: nearly all actives have a fitted effect of over 45% in size; note: potency is the fitted concentration of half-maximal effect
How it was run: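 Viability was counter-screened in parallel with the p53 agonist reporter by measuring intracellular ATP luminescence in the same HCT-116 p53RE-bla wells after 16 h compound treatment at 37 C.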

[9] = p53 small molecule agonists, cell-based qHTS assay (AID 1963582; active = well fitted activation curve with a large enough effect in the signal ratio in the repeat runs, not every such curve was filed as active; the % refers to the signal ratio; note: potency is the fitted concentration of half-maximal effect)
How it was run: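 Cells carrying a p53-responsive bla reporter are treated with test compounds for 16 h at 37 C; beta-lactamase activity is then detected with LiveBLAzer B/G FRET substrate after 2 h at room temperature.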

[10] = target: 5-hydroxytryptamine receptor 2A (Homo sapiens) (UniProt P28223); assay: 5-hydroxytryptamine receptor 2A (HTR2A) small molecule antagonists, cell-based qHTS assay (AID 1963586); note: nearly all actives have a fitted effect of over 45% in size
How it was run: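 CHO cells stably expressing human HTR2A were plated for 18 h at 37 C, then loaded with calcium dye for 1 h. Compounds were preincubated 5 min at room temperature before DOI (4 nM solution) was added. Kinetic fluorescence was read for 3 min.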

[11] = target: 5-hydroxytryptamine receptor 2A (Homo sapiens) (UniProt P28223); assay: 5-hydroxytryptamine receptor 2A (HTR2A) small molecule agonists, cell-based qHTS assay (AID 1963587); note: nearly all actives have a fitted effect of over 30% in size; note: potency is the fitted concentration of half-maximal effect
How it was run: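 CHO cells stably expressing human HTR2A, plated 18 h, loaded with calcium dye 1 h at 37 C. Agonist mode: compounds added and intracellular calcium fluorescence recorded kinetically for 2 min at 1 sec intervals.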

[12] = target: Muscarinic acetylcholine receptor M1 (Homo sapiens) (UniProt P11229); assay: Cholinergic receptor muscarinic 1 (CHRM1) small molecule antagonists, cell-based qHTS assay (AID 1963588); note: nearly all actives have a fitted effect of over 40% in size; note: potency is the fitted concentration of half-maximal effect
How it was run: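 Compounds were tested at 15 concentrations in three independent runs. Dye-loaded CHRM1-CHO cells were exposed 5 min at room temperature before stimulation by acetylcholine added at 50nM. Intracellular calcium was read kinetically on FDSS for 3 min.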

[13] = target: Muscarinic acetylcholine receptor M1 (Homo sapiens) (UniProt P11229); assay: Cholinergic receptor muscarinic 1 (CHRM1) small molecule agonists, cell-based qHTS assay (AID 1963589); note: nearly all actives have a fitted effect of over 35% in size
How it was run: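 Cells were plated and incubated 18 h at 37 C/5% CO2, loaded with calcium dye for 1 h at 37 C, then treated with compounds in DMSO. Fluorescence was recorded kinetically at 1 sec intervals.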

[14] = cAMP Responsive Elements (CRE) small molecule agonists, cell-based qHTS assay (AID 1963590)
How it was run: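 Cells carrying a CRE-driven beta-lactamase reporter (HEK 293T) are seeded, incubated overnight (18 h), and treated with test compounds for 3 h at 37 C; reporter activity is then detected with a FRET substrate after 2 h at room temperature.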

[15] = target: Beta-2 adrenergic receptor (Homo sapiens) (UniProt P07550); assay: Adrenergic beta2 receptor (ADRB2) small molecule antagonists, cell-based qHTS assay (AID 1963592); note: nearly all actives have a fitted effect of over 50% in size; note: potency is the fitted concentration of half-maximal effect
How it was run: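 Assay format: CHO-ADRB2 cells, 18-20hr seeding at 37C/5% CO2, then compound plus 1nM isoproterenol agonist mix for 0.5hr RT. Homogeneous time-resolved fluorescence cAMP detection after 1hr, expressed as 665/615 nm ratio.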

[16] = target: D(2) dopamine receptor (Homo sapiens) (UniProt P14416); assay: Dopamine D2 receptor (DRD2) small molecule agonists, cell-based qHTS assay (AID 1963594); note: nearly all actives have a fitted effect of over 35% in size; note: potency is the fitted concentration of half-maximal effect
How it was run: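 HEK293 cells stably expressing human DRD2, pre-treated with PDE inhibitor Ro20-1724 (0.1 mM final) and compound 10 min at room temperature, then stimulated with NKH477 (200nM […]) for 30 min. cAMP read by HTRF (665/620 nm).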

[17] = G protein-coupled receptor (GPCR) small molecule agonists, calcium flux assay: HEK293 wild type cell line counter screen (AID 1920065)
How it was run: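 Seed cells, incubate 18 h (37 C, 5% CO2); add calcium dye, 1 h at 37 C; pin-transfer compounds, ATP control or DMSO; read fluorescence 480/540 nm each second for 3 min.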

[18] = cAMP Responsive Elements (CRE) small molecule antagonists, cell-based qHTS assay (AID 1963591; active = well fitted inhibition curve with a large enough effect in the signal ratio in the repeat runs, not every such curve was filed as active; the % refers to the signal ratio; note: potency is the fitted concentration of half-maximal effect)
How it was run: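 Cells (CRE-bla HEK 293T, DMEM with 10% dialyzed FBS and 25 mM HEPES) are seeded and incubated 18 h. Compounds are added with NKH477 agonist at 0.25 uM final for 3 h, then FRET substrate for 2 h.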

[19] = target: Beta-2 adrenergic receptor (Homo sapiens) (UniProt P07550); assay: Adrenergic beta2 receptor (ADRB2) small molecule agonists, cell-based qHTS assay (AID 1963593); note: potency is the fitted concentration of half-maximal effect;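 for activation: CHO cells stably overexpressing human ADRB2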
How it was run: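 CHO cells stably over-expressing ADRB2 were plated overnight at 37C, then dosed with compounds plus a stimulation mix containing 100uM IBMX and 25uM Ro-20-1724 for 0.5hr at room temperature. cAMP was measured by HTRF competition, 1hr.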

[20] = target: D(2) dopamine receptor (Homo sapiens) (UniProt P14416); assay: Dopamine D2 receptor (DRD2) small molecule antagonists, cell-based qHTS assay (AID 1963595; active = well fitted inhibition curve with a large enough effect in the signal ratio in the repeat runs, with a control signal flat; the % refers to the signal ratio; note: potency is the fitted concentration of half-maximal effect)
How it was run: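 Cells were plated and grown for 24 h at 37 °C. Ro20-1724 (0.1 mM final) went in first, then compound for 10 min. NKH477 (200 nM) with quinpirole (12 nM) followed for 30 min at RT, then HTRF detection reagents for 1 h.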

Measured: Potency

5-hydroxytryptamine receptor 2A (Homo sapiens), sequence (P28223 whole entry, looked up): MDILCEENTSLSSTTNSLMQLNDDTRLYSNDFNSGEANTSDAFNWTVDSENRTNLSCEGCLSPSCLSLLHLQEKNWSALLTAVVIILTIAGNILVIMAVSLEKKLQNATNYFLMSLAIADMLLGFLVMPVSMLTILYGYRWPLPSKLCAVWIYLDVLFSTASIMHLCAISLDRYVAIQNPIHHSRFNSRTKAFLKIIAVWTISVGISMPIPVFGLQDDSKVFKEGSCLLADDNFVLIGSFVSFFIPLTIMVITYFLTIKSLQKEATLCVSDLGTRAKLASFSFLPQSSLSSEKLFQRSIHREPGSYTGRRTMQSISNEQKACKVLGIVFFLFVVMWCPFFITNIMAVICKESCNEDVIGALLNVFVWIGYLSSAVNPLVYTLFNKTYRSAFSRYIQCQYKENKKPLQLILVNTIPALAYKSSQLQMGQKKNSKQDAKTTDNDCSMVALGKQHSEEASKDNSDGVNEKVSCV
Gonadotropin-releasing hormone receptor (Homo sapiens), sequence (P30968 whole entry, looked up): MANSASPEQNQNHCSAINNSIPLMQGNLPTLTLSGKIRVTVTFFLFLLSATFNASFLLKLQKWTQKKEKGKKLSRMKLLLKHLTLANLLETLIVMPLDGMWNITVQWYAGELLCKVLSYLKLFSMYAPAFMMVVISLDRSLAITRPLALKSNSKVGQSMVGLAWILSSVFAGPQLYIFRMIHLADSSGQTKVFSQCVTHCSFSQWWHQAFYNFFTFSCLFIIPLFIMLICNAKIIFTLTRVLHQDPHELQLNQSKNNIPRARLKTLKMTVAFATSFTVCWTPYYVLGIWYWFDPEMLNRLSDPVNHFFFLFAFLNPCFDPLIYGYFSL
D(2) dopamine receptor (Homo sapiens), sequence (P14416 whole entry, looked up): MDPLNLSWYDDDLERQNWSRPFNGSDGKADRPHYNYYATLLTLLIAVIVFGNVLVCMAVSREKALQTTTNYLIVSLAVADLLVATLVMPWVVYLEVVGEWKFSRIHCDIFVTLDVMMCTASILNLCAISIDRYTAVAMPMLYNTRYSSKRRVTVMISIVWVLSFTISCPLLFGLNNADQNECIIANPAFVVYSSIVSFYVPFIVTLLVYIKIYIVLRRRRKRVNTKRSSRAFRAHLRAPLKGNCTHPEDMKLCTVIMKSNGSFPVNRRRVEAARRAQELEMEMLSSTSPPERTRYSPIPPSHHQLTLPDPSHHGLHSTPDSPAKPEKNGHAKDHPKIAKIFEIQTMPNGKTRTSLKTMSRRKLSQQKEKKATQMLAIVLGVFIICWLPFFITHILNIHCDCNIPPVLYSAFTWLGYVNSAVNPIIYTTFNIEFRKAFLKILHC
Beta-2 adrenergic receptor (Homo sapiens), sequence (P07550 whole entry, looked up): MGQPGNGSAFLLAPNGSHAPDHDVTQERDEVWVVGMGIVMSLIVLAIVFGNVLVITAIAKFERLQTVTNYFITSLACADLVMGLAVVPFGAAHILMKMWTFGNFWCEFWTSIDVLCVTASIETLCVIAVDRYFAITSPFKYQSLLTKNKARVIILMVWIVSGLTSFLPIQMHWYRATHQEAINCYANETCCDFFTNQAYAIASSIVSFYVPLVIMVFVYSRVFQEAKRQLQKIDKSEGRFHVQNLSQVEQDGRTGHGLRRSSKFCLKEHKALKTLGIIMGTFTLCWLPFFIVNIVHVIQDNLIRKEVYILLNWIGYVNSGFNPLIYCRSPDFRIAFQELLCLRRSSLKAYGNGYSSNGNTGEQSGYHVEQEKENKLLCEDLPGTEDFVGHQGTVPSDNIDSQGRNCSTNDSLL
KiSS-1 receptor (Homo sapiens), sequence (Q969F8 whole entry, looked up): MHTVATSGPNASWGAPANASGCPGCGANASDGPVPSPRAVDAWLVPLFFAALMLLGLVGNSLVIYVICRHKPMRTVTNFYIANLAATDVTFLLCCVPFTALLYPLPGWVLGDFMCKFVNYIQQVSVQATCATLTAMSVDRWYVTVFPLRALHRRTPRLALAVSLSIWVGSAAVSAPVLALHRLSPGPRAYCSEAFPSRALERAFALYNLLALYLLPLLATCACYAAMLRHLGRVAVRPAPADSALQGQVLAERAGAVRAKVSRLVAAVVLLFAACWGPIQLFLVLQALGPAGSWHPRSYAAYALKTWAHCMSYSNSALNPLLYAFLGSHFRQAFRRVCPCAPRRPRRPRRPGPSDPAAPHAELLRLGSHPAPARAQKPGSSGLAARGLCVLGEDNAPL
Muscarinic acetylcholine receptor M1 (Homo sapiens), sequence (P11229 whole entry, looked up): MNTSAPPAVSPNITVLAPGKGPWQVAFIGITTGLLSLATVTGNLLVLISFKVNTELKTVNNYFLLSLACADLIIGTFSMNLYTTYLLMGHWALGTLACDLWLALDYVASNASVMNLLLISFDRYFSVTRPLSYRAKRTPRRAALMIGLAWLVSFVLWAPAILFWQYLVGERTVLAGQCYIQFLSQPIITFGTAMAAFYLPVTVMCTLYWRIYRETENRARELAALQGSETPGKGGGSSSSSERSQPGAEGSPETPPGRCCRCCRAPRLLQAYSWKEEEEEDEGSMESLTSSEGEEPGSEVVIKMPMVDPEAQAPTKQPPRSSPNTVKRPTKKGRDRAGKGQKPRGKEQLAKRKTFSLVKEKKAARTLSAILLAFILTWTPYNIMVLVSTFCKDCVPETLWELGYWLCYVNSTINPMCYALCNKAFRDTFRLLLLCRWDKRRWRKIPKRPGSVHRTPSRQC

O=[N+]([O-])c1ccc(Cl)c(Cl)c1Cl
not listed: [17] | [18] | [19] | [20]
inactive: all other assays above

O=C1CC[C@@]2(O)[C@H]3Cc4ccc(O)c5c4[C@@]2(CCN3CC2CC2)[C@H]1O5
not listed: [2] | [10] | [11] | [12] | [13]
inactive: all other assays above

Cc1cc(=O)[nH]o1
not listed: [9] | [17] | [18]
inactive: all other assays above

N=C(N)[Se]
not listed: [2] | [9] | [11]
inactive: all other assays above

ClC1=C(Cl)[C@]2(Cl)[C@@H]3[C@@H]4C[C@@H]([C@H]5O[C@@H]45)[C@@H]3[C@@]1(Cl)C2(Cl)Cl
active: [1] 48.6 µM | [2] 7.76 µM | [3] 23.7 µM | [19] 10.9 µM | [20] 68.6 µM
inactive: [8]

CC(C)(C)NCC(O)c1cc(Cl)c(N)c(C(F)(F)F)c1 (configuration not stated)
active: [20] 0.0084 µM
not listed: [2] | [8] | [14] | [15] | [18] | [19]
inactive: all other assays above

CCCCN(N=O)C(=N)N[N+](=O)[O-]
active: [9] 37.1 µM
not listed: [5] | [6] | [13] | [14] | [17] | [19]
inactive: all other assays above

CCCC(C)C1(CC)C(=O)N=C(S)NC1=O (configuration not stated)
not listed: [2] | [4] | [5] | [9] | [19]
inactive: all other assays above

COP(=S)(OC)Oc1cc(Cl)c(Br)cc1Cl
active: [6] 45.8 µM
not listed: [3] | [4] | [5] | [9] | [10] | [14]
inactive: all other assays above

CC(=O)[O-].CC(=O)[O-].[Hg+2]
active: [1] 3.06 µM | [2] 38.9 µM | [6] 3.63 µM | [7] 16.2 µM | [8] 7.25 µM | [11] 49 µM | [12] 21.1 µM | [16] 14.2 µM | [20] 5.45 µM
inactive: [17] | [10]

COc1cccc2c1C(=O)c1c(O)c3c(c(O)c1C2=O)C[C@@](O)(C(=O)CO)CC3OC1CC(N2CCOC(OC)C2)C(O)C(C)O1 (some centres not stated)
active: [1] 7.5 µM | [11] 16.9 µM | [18] 1.19 µM
not listed: [2] | [6] | [7] | [8] | [9] | [16] | [20]
inactive: all other assays above

OC(Cn1cncn1)(c1ccc(F)cc1)c1ccccc1F (configuration not stated)
not listed: [12] | [17]
inactive: all other assays above

C[C@]12CC[C@@H]3c4ccc(OC(=O)N(CCCl)CCCl)cc4CC[C@H]3[C@@H]1CC[C@@H]2O
not listed: [2] | [4] | [5] | [9] | [17]
inactive: all other assays above

[Cl][Hg][c]1ccccc1
active: [1] 2.73 µM | [6] 4.58 µM | [7] 8.14 µM | [8] 2.89 µM | [11] 49 µM | [20] 13.7 µM
inactive: [3] | [17] | [4] | [5] | [10] | [12]

COC(=O)c1cc(Oc2ccc(Cl)cc2Cl)ccc1[N+](=O)[O-]
active: [12] 0.0375 µM
not listed: [9] | [11] | [15] | [17]
inactive: all other assays above

CCCC(Cn1cncn1)c1ccc(Cl)cc1Cl (configuration not stated)
not listed: [2] | [8] | [9] | [11] | [14] | [18] | [19] | [20]
inactive: all other assays above

CCN(CC)c1nc(C)cc(OP(=S)(OC)OC)n1
not listed: [2] | [5] | [8] | [12] | [19] | [20]
inactive: all other assays above

[Cl-].[Cl-].[Cl-].[Yb+3]
not listed: [2] | [4] | [5] | [8] | [9] | [11]
inactive: all other assays above

N#C/C=C/C#N
active: [9] 30.2 µM
not listed: [2] | [5] | [8] | [18] | [19]
inactive: all other assays above

CCOC(=O)C(Cl)Cc1cc(-n2nc(C)n(C(F)F)c2=O)c(F)cc1Cl (configuration not stated)
not listed: [6] | [9] | [14] | [16] | [17] | [18] | [19]
inactive: all other assays above

c1coc(-c2nc3ccccc3[nH]2)c1
not listed: [2] | [16]
inactive: all other assays above

COc1cc(CC(C)N)cc2c1OCO2 (configuration not stated)
active: [11] 1.44 µM | [12] 15.6 µM | [15] 32 µM
not listed: [1] | [10] | [13] | [19]
inactive: all other assays above

O=c1ssc(Cl)c1Cl
not listed: [1] | [10]
inactive: all other assays above

N#CC(C#N)=C(C#N)C#N
not listed: [1] | [18] | [19] | [20]
inactive: all other assays above

OC(Cc1ccccc1Cl)(Cn1[nH]cnc1=S)C1(Cl)CC1 (configuration not stated)
active: [11] 38.9 µM
not listed: [1] | [9] | [10] | [19]
inactive: all other assays above

[O-][Br+2]([O-])O
not listed: [1] | [16] | [19]
inactive: all other assays above
